Here are results for 34 sequences from paper doi:10.1101/2024.03.05.583629.

The assay has as its target pT7_6His-AlfaTag-ZIF268 (human, UniProt P18146 335-423). Kind of assay: PADIT-seq. The note with it: dsDNA, one strand shown.
For “CTCGAGGATATCAAGATCTGGCCTCGGCAGTTTAAAAGGAACCTCTAGCTAGCCGACTCACTATAGGGATAATCGCCCTGAGCAAAGACC”, the binding signal is 0.0518 ± 0.0805 log2FC. As to “CTCGAGGATATCAAGATCTGGCCTCGGCCGCCCACTTGGAACCTCTAGCTAGCCGACTCACTATAGGGATAATCGCCCTGAGCAAAGACC”, the binding signal is 0.543 ± 0.104 log2FC. Then “CTCGAGGATATCAAGATCTGGCCTCGGCATTTTAATAGGAACCTCTAGCTAGCCGACTCACTATAGGGATAATCGCCCTGAGCAAAGACC”, with 0.0148 ± 0.0814 log2FC; and “CTCGAGGATATCAAGATCTGGCCTCGGCGCGTGGTTAGGAACCTCTAGCTAGCCGACTCACTATAGGGATAATCGCCCTGAGCAAAGACC”, with 0.357 ± 0.094 log2FC; and “CTCGAGGATATCAAGATCTGGCCTCGGCAGCCCACGCGGAACCTCTAGCTAGCCGACTCACTATAGGGATAATCGCCCTGAGCAAAGACC”, with 0.806 ± 0.0795 log2FC. Then “CTCGAGGATATCAAGATCTGGCCTCGGCATCTTAAAAGGAACCTCTAGCTAGCCGACTCACTATAGGGATAATCGCCCTGAGCAAAGACC”, with 0.00209 ± 0.0901 log2FC; and “CTCGAGGATATCAAGATCTGGCCTCGGCGAATGGGCGGGAACCTCTAGCTAGCCGACTCACTATAGGGATAATCGCCCTGAGCAAAGACC”, with 0.0552 ± 0.0878 log2FC; and “CTCGAGGATATCAAGATCTGGCCTCGGCGCGTGGACTGGAACCTCTAGCTAGCCGACTCACTATAGGGATAATCGCCCTGAGCAAAGACC”, with 0.0272 ± 0.108 log2FC. “CTCGAGGATATCAAGATCTGGCCTCGGCGTTTTAAGTGGAACCTCTAGCTAGCCGACTCACTATAGGGATAATCGCCCTGAGCAAAGACC”: the binding signal was determined as 0.00666 ± 0.106 log2FC. Under “CTCGAGGATATCAAGATCTGGCCTCGGCTGTTGGGCGGGAACCTCTAGCTAGCCGACTCACTATAGGGATAATCGCCCTGAGCAAAGACC” stands 0.111 ± 0.0773 log2FC; under “CTCGAGGATATCAAGATCTGGCCTCGGCGCGACAGCGGGAACCTCTAGCTAGCCGACTCACTATAGGGATAATCGCCCTGAGCAAAGACC”, 0.028 ± 0.102 log2FC. “CTCGAGGATATCAAGATCTGGCCTCGGCAGTTGGGCGGGAACCTCTAGCTAGCCGACTCACTATAGGGATAATCGCCCTGAGCAAAGACC”: the binding signal came to 0.102 ± 0.086 log2FC. Under “CTCGAGGATATCAAGATCTGGCCTCGGCTCCCCACGCGGAACCTCTAGCTAGCCGACTCACTATAGGGATAATCGCCCTGAGCAAAGACC” stands 0.208 ± 0.106 log2FC; under “CTCGAGGATATCAAGATCTGGCCTCGGCCATTGGGCGGGAACCTCTAGCTAGCCGACTCACTATAGGGATAATCGCCCTGAGCAAAGACC”, 0.139 ± 0.0899 log2FC. Under “CTCGAGGATATCAAGATCTGGCCTCGGCGCGTGGATAGGAACCTCTAGCTAGCCGACTCACTATAGGGATAATCGCCCTGAGCAAAGACC” stands 0.0372 ± 0.0987 log2FC; under “CTCGAGGATATCAAGATCTGGCCTCGGCATTTTATATGGAACCTCTAGCTAGCCGACTCACTATAGGGATAATCGCCCTGAGCAAAGACC”, 0.238 ± 0.0895 log2FC. With “CTCGAGGATATCAAGATCTGGCCTCGGCTAATGGGCGGGAACCTCTAGCTAGCCGACTCACTATAGGGATAATCGCCCTGAGCAAAGACC”, the binding signal came out at 0.0526 ± 0.0899 log2FC. Turning to “CTCGAGGATATCAAGATCTGGCCTCGGCGCGTGGAATGGAACCTCTAGCTAGCCGACTCACTATAGGGATAATCGCCCTGAGCAAAGACC”, the binding signal worked out at 0.0778 ± 0.106 log2FC. Consider “CTCGAGGATATCAAGATCTGGCCTCGGCCGCCCACTAGGAACCTCTAGCTAGCCGACTCACTATAGGGATAATCGCCCTGAGCAAAGACC”, for which the binding signal came to 0.246 ± 0.0891 log2FC. Under “CTCGAGGATATCAAGATCTGGCCTCGGCGCGGGGGCGGGAACCTCTAGCTAGCCGACTCACTATAGGGATAATCGCCCTGAGCAAAGACC” stands 3.63 ± 0.0947 log2FC; under “CTCGAGGATATCAAGATCTGGCCTCGGCTAGTGGGCGGGAACCTCTAGCTAGCCGACTCACTATAGGGATAATCGCCCTGAGCAAAGACC”, 1.78 ± 0.084 log2FC. “CTCGAGGATATCAAGATCTGGCCTCGGCGCGGGCGCGGGAACCTCTAGCTAGCCGACTCACTATAGGGATAATCGCCCTGAGCAAAGACC” registered a binding signal of 0.156 ± 0.102 log2FC.

“CTCGAGGATATCAAGATCTGGCCTCGGCTTTTTACAGGGAACCTCTAGCTAGCCGACTCACTATAGGGATAATCGCCCTGAGCAAAGACC” displayed a binding signal of 0.066 ± 0.102 log2FC. Under “CTCGAGGATATCAAGATCTGGCCTCGGCTCATGGGCGGGAACCTCTAGCTAGCCGACTCACTATAGGGATAATCGCCCTGAGCAAAGACC” stands 0.0784 ± 0.105 log2FC; under “CTCGAGGATATCAAGATCTGGCCTCGGCGTCATAAAAGGAACCTCTAGCTAGCCGACTCACTATAGGGATAATCGCCCTGAGCAAAGACC”, 0.00486 ± 0.0824 log2FC. Then “CTCGAGGATATCAAGATCTGGCCTCGGCATTTTATCTGGAACCTCTAGCTAGCCGACTCACTATAGGGATAATCGCCCTGAGCAAAGACC”, with 0.0226 ± 0.102 log2FC. Under “CTCGAGGATATCAAGATCTGGCCTCGGCTTTTTATCGGGAACCTCTAGCTAGCCGACTCACTATAGGGATAATCGCCCTGAGCAAAGACC” stands 0.00149 ± 0.091 log2FC; under “CTCGAGGATATCAAGATCTGGCCTCGGCGAGTGGGCGGGAACCTCTAGCTAGCCGACTCACTATAGGGATAATCGCCCTGAGCAAAGACC”, 2.79 ± 0.0771 log2FC; under “CTCGAGGATATCAAGATCTGGCCTCGGCCGCTTGCGCGGAACCTCTAGCTAGCCGACTCACTATAGGGATAATCGCCCTGAGCAAAGACC”, 0.0632 ± 0.103 log2FC. Sequence “CTCGAGGATATCAAGATCTGGCCTCGGCGCGTGGGTTGGAACCTCTAGCTAGCCGACTCACTATAGGGATAATCGCCCTGAGCAAAGACC” yielded a binding signal of 2.53 ± 0.0963 log2FC. Sequence “CTCGAGGATATCAAGATCTGGCCTCGGCATTTGGGCGGGAACCTCTAGCTAGCCGACTCACTATAGGGATAATCGCCCTGAGCAAAGACC” had a binding signal of 0.125 ± 0.0899 log2FC.

Sequence “CTCGAGGATATCAAGATCTGGCCTCGGCTTATTAAAAGGAACCTCTAGCTAGCCGACTCACTATAGGGATAATCGCCCTGAGCAAAGACC” yielded a binding signal of 0.0487 ± 0.0902 log2FC. “CTCGAGGATATCAAGATCTGGCCTCGGCGGAGTAAAAGGAACCTCTAGCTAGCCGACTCACTATAGGGATAATCGCCCTGAGCAAAGACC”: the binding signal turned out to be 0.0307 ± 0.0975 log2FC.

As to “CTCGAGGATATCAAGATCTGGCCTCGGCGTATGGGCGGGAACCTCTAGCTAGCCGACTCACTATAGGGATAATCGCCCTGAGCAAAGACC”, the binding signal was 0.246 ± 0.0831 log2FC.
